# Reference: PubChem BioAssay AID540267 (National Center for Advancing Translational Sciences (NCATS), 2011)
# In all, about 340,000 compounds went through this assay and about 530 (0.16%) were called active. Roughly 2% stayed inconclusive and do not appear here. Only a selection was taken, and actives are over-represented in it overall. Unmarked numbers belong to inactive results. No stated cut-off is given here; in the data, active means activity change below about -80%; inconclusive means between about -30% and that limit; inactive means weaker than that.
# Test: Small Molecules that selectively kill Giardia lamblia: qHTS;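 further: parasites exposed to compound for two days anaerobically before the ATP read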
# Conditions: Giardia lamblia trophozoite viability; at 7.66 µM; active compounds read low
# Method in brief: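 Trophozoites 100 cells/well + cpd; 48 hrs, 37 deg C, anaerobic. ATPLite 1-Step added, 15-30 min RT, luminescence read (ATP-based viability).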
# On the % scale 0 is the no-effect control and ±100 the full control effect.
row,Structure (SMILES),activity change
1,CNC(=O)[C@]1(C(F)(F)F)C[C@H](CCc2ccccc2)CCCO1,-0.81%
2,COc1cc2nc(CN(C)Cc3ccc(F)cc3)[nH]c(=O)c2cc1OC,1.83%
3,O=C(CCc1ccccc1)Nc1ncc([N+](=O)[O-])s1,-95.3% (active)
4,CC(=O)OCC(NC(=O)C(Cc1ccccc1)NC(=O)OC(C)(C)C)C1OC(n2ccc(=O)[nH]c2=O)C(OC(C)=O)C1OC(C)=O (stereo unspecified),-16.1%
5,COc1cc2c(cc1OC)C(/C=C/c1ccco1)=NCC2,-3.82%
6,O=C(c1cccc(F)c1)N1CCN(c2ccc([N+](=O)[O-])c3cccnc23)CC1,-82.8% (active)
7,OCCNc1ncnc2oc(-c3ccco3)c(-c3ccco3)c12,-2.77%
8,Cc1c(C=O)c2ccccc2n1CC(=O)O,21.1%
9,CC1CC(C)(C)CC2(C1)NC(=O)N(CC(=O)Nc1nccs1)C2=O (stereo unspecified),7.14%
10,O=[N+]([O-])c1ncc(Br)cc1Nc1ccccc1,-90.1% (active)
11,Cc1ccc2oc(C(=O)N3CCN(C)C[C@@H]3C(C)C)c(C)c2c1,11.8%
12,O=C(Cc1c(F)cccc1Cl)Nc1ncc([N+](=O)[O-])s1,-90.9% (active)
13,COc1ccc2nc(N3CCN(C(=O)c4ccc([N+](=O)[O-])o4)CC3)sc2c1,-98.8% (active)
14,O=C1CC(c2ccccc2)CC2=C1C(c1ccco1)n1nc(C(F)(F)F)nc1N2 (stereo unspecified),14.6%
15,Cc1cc(C)cc(OCC(=O)Nc2cc(NC(=O)COc3cc(C)cc(C)c3)cc(C(=O)O)c2)c1,-12.2%
16,COc1ccc(-c2nc(=N)sn2-c2ccccc2)cc1,5%
17,Cc1noc(C)c1NC(=O)Nc1cccc2c1O[C@H](CN(C)C(=O)Nc1ccccc1)[C@@H](C)CN([C@H](C)CO)C2=O,8.07%
18,COc1ccc(C2/C=C\CN(C(=O)c3ccc(C)cc3)C(Cc3ccccc3)C(=O)N2Cc2ccc(F)cc2)cc1 (stereo unspecified),28.8%
19,CNN/C(N=Cc1ccc([N+](=O)[O-])s1)=N\S(=O)(=O)c1cc(C)c(Cl)cc1SCc1ccccc1,-85.8% (active)

row,Structure (SMILES),activity change
1,C=CCSc1nnc(N2C(=O)C(O)=C(C(=O)c3ccco3)C2c2ccc(F)cc2)s1 (stereo unspecified),-13.6%
2,O=C(Nc1ccc(Br)cn1)c1ccc([N+](=O)[O-])cc1Cl,-28.4%
3,CC(=O)c1cccc(NC(=O)C2COc3ccccc3O2)c1 (stereo unspecified),3.94%
4,Cc1cccc(NC(=O)c2ccc([N+](=O)[O-])o2)c1,-85.9% (active)
5,CC(Nc1nc(N2CCOCC2)nc2ccccc12)c1ccccc1 (stereo unspecified),4.71%
6,CCOC(=O)C1CCCN(C(=O)COc2ccc(N(C)S(=O)(=O)c3ccc(C)cc3)cc2)C1 (stereo unspecified),-1.39%
7,CN(CCC#N)c1ncnc2scc(-c3ccccc3)c12,-2.98%
8,CCCC1OC23CCCCC2C(C#N)(C#N)C1(C#N)C(=N)O3 (stereo unspecified),1.74%
9,CCOc1nc(NCCN2CCOCC2)nc(Nc2ccc(C)cc2)n1,17.9%
10,Cc1noc(C)c1NC(=O)Nc1ccc2c(c1)C(=O)N([C@H](C)CO)C[C@H](C)[C@@H](CN(C)C(=O)Nc1ccc(C(F)(F)F)cc1)O2,41.7%
11,Cc1noc(NS(=O)(=O)c2ccc(NC(=O)c3oc4ccc(F)cc4c3C)cc2)c1C,6.55%
12,O=[N+]([O-])/C=C1\CCCCCN1,-16.8%
13,Cc1ccc(-c2ccc(=O)n(Cc3ccc(F)cc3Cl)n2)cc1,-0.457%
14,c1ccc2c(C[n+]3csc4ccccc43)cccc2c1,3.49%
15,CN(C(=O)c1cc2c(=O)n3ccccc3nc2s1)C1CCCCC1,9.98%
16,COc1ccc(-c2ccc(C3C4C=CCCC4(C)C(=O)N3Cc3ccccc3)c(F)c2)cc1OC (stereo unspecified),5.8%
17,O=C1C[C@@H](c2ccc3ccccc3c2)N1S(=O)(=O)c1ccccc1[N+](=O)[O-],0.869%
18,NCCCNC(=S)NCCCN(Cc1ccc(Cl)cc1)c1ccc(Br)cn1,-3.06%
19,Brc1nc2ncnc(NCc3ccco3)c2[nH]1,-4.89%

row,Structure (SMILES),activity change
1,COC(=O)N/N=C/c1c[n+]([O-])c2ccccc2[n+]1[O-],-80.1% (active)
2,CCN(CC)S(=O)(=O)c1ccc(N2CCCC2)c(NC(=O)c2ccc([N+](=O)[O-])o2)c1,-96.4% (active)
3,CCCCN(C1CCS(=O)(=O)C1)S(=O)(=O)c1ccc(C(C)C)cc1 (stereo unspecified),-8.89%
4,CN1C(=O)c2ccc(C(=O)Nc3ccc(Br)cn3)cc2C1=O,6.68%
5,CCN(CC)/[N+]([O-])=N/Oc1cc(O/[N+]([O-])=N/N2CCCC2CO)c([N+](=O)[O-])cc1[N+](=O)[O-] (stereo unspecified),9.52%
6,O=C1c2ccccc2C(=O)N1c1ccc(S(=O)(=O)N2CCOCC2)c2ccccc12,-26.6%
7,C=CCCN(C(Cc1ccccc1)C(=O)OC)S(=O)(=O)c1cc(Br)ccc1Br (stereo unspecified),-13%
8,COc1cc(SC)ccc1C(=O)Nc1nc(C)cs1,-94.7% (active)
9,CCOc1ccc(C(C)=O)cc1CSc1nnc(-c2ccncc2)n1CCOC,1.79%
10,CCOc1ccc(C(=O)NC(C(=O)NCc2ccccn2)C(C)C)cc1 (stereo unspecified),-4.15%
11,CN(c1ccccc1)S(=O)(=O)c1cccc(NC(=O)Cc2c(F)cccc2Cl)c1,6.09%
12,CC(=O)N1CCc2c(sc(NC(=O)CCS(=O)(=O)c3ccccc3)c2C#N)C1,-1.29%
13,C/C(=N\Nc1nncc2ccccc12)c1ccc(Cl)c([N+](=O)[O-])c1,-7.6%
14,CCOC(=O)CSc1nnc(CNC(=O)c2ccco2)n1-c1ccc(F)cc1,-0.714%
15,Cc1ccc(S(=O)(=O)N2CCN(c3nc(-n4cnc5ccccc54)nc4ccccc34)CC2)cc1,11.1%
16,COc1cccc(C(=O)c2sc3nc(-c4ccccc4)cc(C(F)(F)F)c3c2N)c1,4.39%
17,O=S(=O)(c1cccc(C(F)(F)F)c1)N1CCN(c2nc(-c3cccs3)nc3ccccc23)CC1,27.4%
18,O=C(Nc1cccc2cccnc12)C(F)(F)F,11.7%
